The text below walks through data of PubChem BioAssay AID1209 (Sanford-Burnham Center for Chemical Genomics, 2008).

As usually defined, the inhibition is the drop in the measured response relative to a control, in per cent.

Screen size: about 190,000 compounds; about 810 (0.43%) were called active. This is one part of a sample in which actives are shown more often than they occur. Unmarked numbers belong to inactive results. Cut-off read from the data, not from the text of the source: active = inhibition above about 50%; inactive = the rest.

In the assay the target is Mannose-6-phosphate isomerase (Homo sapiens) (UniProt P34949). The assay is described as follows: MPI enzyme activity inhibition – biochemical, fluorescence intensity, coupled assay, primary screen (AID 1209).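 Note: plate controls were DMSO vehicle for no effect and wells lacking substrate for full effect.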 The note with it: purified PMI enzyme, at 20 µM, active compounds read high.
Sequence of Mannose-6-phosphate isomerase (Homo sapiens) (P34949 whole entry, looked up): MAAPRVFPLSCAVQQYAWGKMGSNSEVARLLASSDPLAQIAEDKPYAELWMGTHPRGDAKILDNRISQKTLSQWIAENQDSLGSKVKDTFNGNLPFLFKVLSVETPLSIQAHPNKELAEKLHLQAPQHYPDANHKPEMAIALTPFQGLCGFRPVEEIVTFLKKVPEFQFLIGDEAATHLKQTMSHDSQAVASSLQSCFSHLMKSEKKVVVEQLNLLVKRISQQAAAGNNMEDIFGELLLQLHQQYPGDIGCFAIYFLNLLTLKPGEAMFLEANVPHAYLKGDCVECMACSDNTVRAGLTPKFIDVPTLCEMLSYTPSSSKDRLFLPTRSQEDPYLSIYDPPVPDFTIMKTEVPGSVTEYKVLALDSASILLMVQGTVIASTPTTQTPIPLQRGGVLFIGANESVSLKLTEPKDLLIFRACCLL
Consider `COC(=O)C1=C(C(=O)OC)SC2(S1)C(C(=O)OC)=C(C(=O)OC)SC1=C2c2cc(C)cc(C)c2NC1(C)C`, for which the inhibition was 18.1%.

For `Oc1c(Cl)cc(Cl)c2c1NCCC2`, the inhibition is 61.2% (active). For `COc1ccc(C(=O)Nc2c(Cl)cc(Cl)cc2C(=O)NCCN2CCOCC2)cc1`, the inhibition was 2.6%.

Regarding `COc1cccc(/C=N/N2CCOCC2)c1O`, the inhibition is 4.9%. `CCN1CCN(C(c2cccc(OC)c2)c2sc3nc(C)nn3c2O)CC1` (stereo unspecified): the inhibition was 2.4%. Take `CCN(CC)S(=O)(=O)c1cccc(C(=O)N/N=C/c2cc(OC)c(O)c(OC)c2)c1`: the inhibition is 19.2%. Then `Cc1cc(=O)n2ccsc2n1`, with 7.1%; and `O=c1[nH]c2ccccc2c2ccccc12`, with 3.2%. Turning to `Cc1ccc(NC(=O)Cn2cc(C(F)(F)F)cc(Cl)c2=O)cc1Cl`, the inhibition was 3.2%. As to `NC(=O)C1=C[C@H](c2coc3ccccc3c2=O)C[C@H](OCc2ccc(CO)cc2)O1`, the inhibition was -2.4%. Regarding `Cn1cnc2ccc([N+](=O)[O-])cc2c1=O`, the inhibition is -6%.

Consider `CNC(=O)c1nn(-c2ccc(Cl)cc2)ccc1=O`, for which the inhibition was 6.2%.

For the molecule `CC1=NN(c2ccccc2)C(=O)/C1=C/C=C/C=C/N(C)C`, the inhibition was 50.1% (active). Then `OCc1ccccc1N=c1ssnc1Cl`, with 78.3% (active). As for `CC1=Nc2cccc3cccc(c23)N1C`, the figure is 25.2%; as for `O=C(Cc1c[nH]c2ccccc12)N1CCN(c2ccccc2)CC1`, -10.2%. Then `Cc1cccc(CSc2nc3c(c(-c4cccs4)c2C#N)CN(C)CC3)c1`, with 69.6% (active); and `CCN(CC)C(=S)SCC(=O)c1ccccc1`, with 5.8%; and `NC(=S)N/N=C/c1ccccc1`, with 11.4%. As to `CCCN1C2CCCC1CC(NC(=S)Nc1cc(C)cc(C)c1)C2` (stereo unspecified), the inhibition was 7.1%. As for `CC(C)(C)c1nc(SCC(=O)N2CC(=O)Nc3ccccc32)c2ccccc2n1`, the figure is 3.4%; as for `O=C(CCS(=O)(=O)c1ccc(Cl)cc1)OCC(=O)N1CCCCC1`, 9.3%; as for `O=C(CSc1nc2ccccc2c(=O)n1CCCN1CCOCC1)N1CCN(c2ccccc2)CC1`, -4.4%. As for `O=C(c1cnc2sccn2c1=O)N(Cc1ccccc1)c1ccccn1`, the figure is 14.3%. `C=CCOC(=O)C1=C(C)NC(SCC(=O)NC(=O)OCC)=C(C#N)C1c1cccnc1` (stereo unspecified): the inhibition is -29.7%. Consider `CCC(Oc1ccc2c(c1)C(=O)CC(C)(C)O2)C(=O)NCCN1CCCCCC1` (stereo unspecified), for which the inhibition was 20%. Take `O=C(NCC1CCCO1)c1ccccc1` (stereo unspecified): the inhibition was 11.6%.

With `O=C(CSc1nnc(-c2ccccc2)c(-c2ccccc2)n1)NC1CCS(=O)(=O)C1` (stereo unspecified), the inhibition was -3.8%. As for `CC1=C/C(=N\OS(=O)(=O)c2ccccc2)C=CC1=O`, the inhibition was 96.1% (active). In the case of `COc1ccc(NC(=S)Nc2cccc(S(=O)(=O)N3CCCCC3)c2)cc1`, the inhibition was 1.3%. Regarding `CN1C(=O)/C(=C2\SC(=S)N(C(CCC(=O)O)C(=O)O)C2=O)c2ccccc21` (stereo unspecified), the inhibition is 22.8%.

Regarding `c1ccc2c(-c3nn[nH]n3)cccc2c1`, the inhibition is -8.6%. As for `O=C1c2ccccc2C(=O)N1Cc1nc2ccccc2o1`, the figure is -0.5%. For `Cc1ccc(-c2nn(CC(=O)NCc3ccccn3)c(=O)c3ccccc23)cc1S(=O)(=O)N(C)C`, the inhibition is -28.3%. As for `CNc1nc2[nH]c(=O)c3c(c2s1)OC(N)=C(C#N)C3c1ccccc1` (stereo unspecified), the figure is 43.5%. Take `O=[N+]([O-])C1=CC=C2C(=NC3(CCCCC3)N2O)C1=NC1CCCCC1`: the inhibition was 87.5% (active). Then `O=[N+]([O-])C1=CC=C2C(=NC3(CCCCC3)N2O)C1=NCCO`, with 81.4% (active); and `O=C(O)CNC(=O)CC1S/C(=N/N=C2\CSC(=O)N2)NC1=O` (stereo unspecified), with 59.9% (active); and `CCOc1ccc(NC(=O)NC(C)CC)cc1` (stereo unspecified), with -3.9%. As for `CC1CCc2c(nc3ncnn3c2N2CCN(c3ccccc3)CC2)C1` (stereo unspecified), the figure is -7.9%; as for `COC(=O)c1ccc(NC(=O)CSc2nnc(C)n2-c2ccccc2)cc1`, 9.9%; as for `CCCCN(CC)c1nc(N)c2c(N)nc(OCC)cc2c1C#N`, 37.5%. For `Cc1cc(C)nc(/N=c2/ssnc2Cl)c1`, the inhibition was 60.1% (active). As to `COc1ccc(S(=O)(=O)n2nc(OC(C)=O)cc2N)cc1`, the inhibition is -1.2%. On to `Cc1nc2c(C(=O)NCCc3ccccc3)c[nH]n2c(=O)c1Cl`, for which the inhibition is 60.3% (active). Then `CCOc1cc(Cl)c(NC(C)=O)cc1OCC`, with -3%. As for `Cc1ccc2sc(C)[n+](CCO)c2c1`, the figure is -7.8%; as for `COc1cc(N)c(Cl)cc1Cl`, -7.9%; as for `C=CCn1c2[n+](c3ccccc3c1=O)CCCCC2`, 66.2% (active). Regarding `O=C1Nc2ccccc2C(O)(C(=O)NCc2ccco2)N1c1ccccc1` (stereo unspecified), the inhibition is 1.5%. Then `Cc1nc2ccc(NC(=O)N(C(C)C)C(C)C)cc2s1`, with 3%; and `O=C(CCc1ccc(S(=O)(=O)N2CCOCC2)cc1)N/N=C/c1ccc(O)c(O)c1O`, with 57.6% (active); and `CSC1=C(C#N)C(c2ccc3c(c2)OCO3)C2=C(CCCC2=O)N1` (stereo unspecified), with -3%.

`CCOc1cc(CNC)ccc1OCC(=O)NC(C)(C)C`: the inhibition was -7.3%.

Regarding `CCOC(=O)c1nn(-c2ccc(C)cc2)c(=O)c2c(N)scc12`, the inhibition was 39.4%. In the case of `COc1ccc2nc(S(=O)Cc3ncc(C)c(OC)c3C)[nH]c2c1` (stereo unspecified), the inhibition is 72.5% (active). Then `Fc1ccc(C2=Nn3c(Cc4ccccc4)nnc3SC2)cc1`, with 11.2%; and `COc1ccc(C2CC(C(F)(F)F)n3nc(C(=O)NCCCn4ccnc4)cc3N2)cc1OC` (stereo unspecified), with 41.3%; and `CC(C)Sc1nc2ncnc(N)c2[nH]1`, with -8.9%. As for `CCOC(=O)C1=C(C)N(C)C(=O)NC1c1c(C)nn(-c2ccccc2)c1C` (stereo unspecified), the figure is -0.2%; as for `N#Cc1c(NC(=O)Cn2nc(C(F)(F)F)c3c2CCCC3)sc2c1CCC2`, 56.8% (active). Then `CC1CCc2c(sc(NC(=O)Cn3nc(C(F)(F)F)c4c3CCCCC4)c2C#N)C1` (stereo unspecified), with -0.9%.

Turning to `COc1cc(-c2cc(=O)c3ccccc3o2)ccc1O`, the inhibition was 5.9%. Turning to `CC1=C(C)/C(=N/OC(=O)c2cccc([N+](=O)[O-])c2)C=CC1=O`, the inhibition is 4.4%.

As to `O=C(CSc1ccc(-c2ccccn2)nn1)c1ccc(F)cc1`, the inhibition was 62.5% (active). On to `CN(C)C(=O)COc1ccc(Br)cc1`, for which the inhibition is 8.1%. Consider `Cc1cc(C)cc(-n2c(O)c(C=NC3CCS(=O)(=O)C3)c3ccccc3c2=O)c1` (stereo unspecified), for which the inhibition was 14.1%. Then `N#CCCn1cc(C(=O)O)c(-c2cc3ccccc3o2)n1`, with -2.3%; and `Cc1nc2ccc(NC(=O)c3cc(S(=O)(=O)N4CCOCC4)ccc3C)cc2s1`, with 9.8%. In the case of `CC(C)c1ccc(C2CC(=O)N3CN(C)CSC3=C2C#N)cc1` (stereo unspecified), the inhibition was 40.6%.

Take `NC(N)=N/N=C/c1ccc(Br)cc1`: the inhibition is -2.5%. As for `O=C1CCc2cc(S(=O)(=O)N3CCN(c4ccccc4F)CC3)ccc2N1`, the figure is 6%. `COc1ccc(NC(=O)C2(c3ccccc3)CCCC2)cc1`: the inhibition was 18.9%. As for `COc1ccc(OC)c(C2CC(=O)N3CN(c4ccccc4F)CSC3=C2C#N)c1` (stereo unspecified), the figure is 57.3% (active); as for `COc1ccc(CC(=O)OCC(=O)Nc2cccnc2Cl)cc1OC`, -1.9%.

In the case of `O=[N+]([O-])c1ccc(Cl)c(/C=N/NC(=S)Nc2ccccc2)c1`, the inhibition was 66.2% (active). As for `Cc1c(Nc2cc(N3CCOCC3)c3nonc3c2[N+](=O)[O-])c(=O)n(-c2ccccc2)n1C`, the figure is 19.4%; as for `Cc1ccc(OCC(O)Cn2c(=N)n(CCN3CCOCC3)c3ccccc32)cc1` (stereo unspecified), -3.6%; as for `CCOC(=O)c1ccc(N/C(=N\S(=O)(=O)c2ccccc2C)c2ccccc2)cc1`, 10.9%. As for `CCNC(=S)N(Cc1ccco1)Cc1cc2cc3c(cc2[nH]c1=O)OCCO3`, the figure is 17.8%; as for `CCOC(=O)c1cc2sccc2n1CC(=O)Nc1ccc(OC)cc1OC`, 16%.

With `Cc1ccc(-c2ccc(/C=N/N=C3/NC(=O)C(CC(=O)O)S3)o2)c([N+](=O)[O-])c1` (stereo unspecified), the inhibition is 30.5%. Then `O=C(NCCN1CCN(C(=O)c2cccs2)CC1)C(=O)Nc1ccc(Br)cc1`, with -0.2%; and `CN(C)Cc1c(O)ccc2c3c(c(=O)oc12)CCCCC3`, with -0.4%. Then `CCN(CC)c1ccc(NC(=O)COc2ccccc2C#N)cc1S(=O)(=O)Nc1ccccc1OC`, with -5.1%; and `COc1cc(CNc2ccc(CNc3ncn[nH]3)cc2)ccc1OCC(=O)NC(C)(C)C`, with 0.6%.

`CC1=NN(c2ccccc2)C(=O)/C1=C/C=C/c1ccccc1`: the inhibition is 3.1%.

For `Oc1ccc2ccccc2c1/C=N/Nc1nnc(-c2ncc[nH]2)c2ccccc12`, the inhibition is -2.3%.

In the case of `NC(=O)c1nn(CC(=O)Nc2ccc3c(c2)OCO3)cc1[N+](=O)[O-]`, the inhibition was 0%. As for `COc1cc(C(=S)N2CCCC2)ccc1O`, the figure is -0.7%. For `CCOCCCNC(=O)CCC(=O)NNc1nc2ccccc2c2nc(C)nn12`, the inhibition is 57.5% (active).
